Sampled rows, rich in hits. Any-hit rate of the full collection: about 12%.
USP8 block: blocks human USP8 ubiquitin-rhodamine cleavage. P40818. purified USP8, Ub-rhodamine cleavage fluorescence, 30 min. inhibition, % at 20 µM. hit rate 4.2% among 47,000
USP17 inh: human USP17-like deubiquitinase inhibition. purified USP17, Ub-rhodamine cleavage fluorescence, 3 h. inhibition, % at 50 µM. AID 1645855. hit rate 6.5% among 47,000
USP30 inh: inhibitors of human USP30 deubiquitinase; purified USP30, Ub-rhodamine cleavage fluorescence; Q70CQ3; hit rate 5.3% among 47,000; inhibition, % at 25 µM
Target sequence (Q70CQ3 whole entry, looked up): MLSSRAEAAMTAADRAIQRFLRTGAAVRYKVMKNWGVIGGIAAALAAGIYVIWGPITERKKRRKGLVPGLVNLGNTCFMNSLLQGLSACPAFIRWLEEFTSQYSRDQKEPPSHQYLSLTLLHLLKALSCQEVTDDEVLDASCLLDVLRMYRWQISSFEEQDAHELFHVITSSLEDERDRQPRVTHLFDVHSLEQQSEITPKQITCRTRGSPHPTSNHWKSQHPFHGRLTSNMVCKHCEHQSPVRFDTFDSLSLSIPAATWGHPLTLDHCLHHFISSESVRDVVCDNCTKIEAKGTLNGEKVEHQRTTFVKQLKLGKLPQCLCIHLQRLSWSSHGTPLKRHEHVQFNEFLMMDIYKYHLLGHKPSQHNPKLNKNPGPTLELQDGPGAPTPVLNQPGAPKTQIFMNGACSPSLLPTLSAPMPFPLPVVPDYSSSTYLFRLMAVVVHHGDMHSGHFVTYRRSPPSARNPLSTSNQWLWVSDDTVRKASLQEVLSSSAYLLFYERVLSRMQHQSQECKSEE
Large screens that a line does not name were inactive. Cut-off read from the data, not from the text of the source: active = inhibition above about 30%; inactive = the rest.

Cn1c(N2CCCCCC2)nc2c1c(=O)n(Cc1ccccc1Cl)c(=O)n2C	none
Cc1ccccc1NC(=O)Cn1cnc(-c2noc(-c3ccncc3)n2)c1	none
Cc1noc(COC2CCN(S(=O)(=O)c3ccc(F)cc3)CC2)n1	none
Cc1sc2nc(-c3cccnc3)nc(N3CCc4ccccc4C3)c2c1C	none
COc1ccc(CCN2CC(C(=O)Nc3ccc4c(c3)OCO4)CC2=O)cc1OC (configuration not stated)	none
COc1ccc(NC(=O)CCc2c(C)c3c(C)nn(-c4cccc(F)c4)c3n(C)c2=O)c(OC)c1	none
OC1CCN(c2cc(-c3cccnc3)nc(-c3cccnc3)n2)CC1	none
O=C1CC(c2noc(-c3ccccn3)n2)CN1c1ccc(F)cc1 (configuration not stated)	none
CC(=O)N1CCOc2ccc(S(=O)(=O)Nc3cc(Cl)ccc3C)cc21	none
Cc1nn(-c2ccc(Cl)cc2)c2[nH]c(=O)c(CNCc3cccs3)cc12	USP8 block 76.7
COc1ccc(S(=O)(=O)N(CC(N)=O)c2cccc(Cl)c2)cc1	none
c1ccc2c(c1)CCCC2Nc1ncnc2c1nc1n2CCCCC1 (configuration not stated)	none
Cc1csc(-c2cn(CC(=O)Nc3ccc(C)c(F)c3)cn2)n1	none
O=C(Nc1cc(=O)[nH]c2nc(Cc3ccccc3)nn12)c1ccco1	USP8 block 48
Cc1ccccc1C(=O)NCCn1cc(SCC(=O)N2CCOCC2)c2ccccc21	none
CC1NC(=O)C(CC(N)=O)NC(=O)C(C(C)O)NC(=O)C(C(C)C)NC(=O)C(C(C)C)NC(=O)C(NC(=O)CC(O)CCCCCCCCCCCCN=C(N)N)C(C)OC1=O (configuration not stated)	USP17 inh 70.1, USP30 inh 89.7
O=C(NCCc1c[nH]c2ccc(F)cc12)C(=O)Nc1cccc2ncccc12	USP17 inh 45
COc1ccc(C(=O)Nc2ccc(C)c(S(=O)(=O)N3CCCCCC3)c2)cc1	none
Cc1ccc(C(=O)Nc2c(C(=O)N3CCN(c4cccc(C)c4)CC3)[nH]c3ccccc23)cc1	none
O=C(OCc1cc(=O)n2cc(Br)ccc2n1)c1ccc(S(=O)(=O)N2CCc3ccccc3C2)cc1	none
N#Cc1c(-c2ccco2)ccn2nc(-c3ccc(Cl)cc3Cl)nc12	USP8 block 43, USP17 inh 46
Cc1cc(C)nc(N=C(NC(=O)C(F)(F)F)Nc2cc(C(F)(F)F)ccc2Cl)n1	none
CN1CCN(Cc2cccnc2)C(=O)C12CCN(Cc1ccc[nH]1)CC2	USP8 block 40, USP17 inh 46
O=C(NCc1cc(F)cc(F)c1)c1c(O)c2cnn(Cc3ccccc3)c2[nH]c1=O	none
COc1ccc(OC)c(NC(=O)c2cc3c(CO)cnc(C)c3oc2=O)c1	USP17 inh 33, USP30 inh 44
Cc1ccc(C(=O)Nc2ncn(CC(=O)Nc3ccccc3)n2)cc1	USP30 inh 41
CCOc1cc(-c2noc(-c3ccccc3)n2)ccc1OCC(=O)Nc1ncccc1C	USP17 inh 37.8, USP30 inh 31.5
COc1cc(OC)c(NC(=O)Nc2nnc(CC(=O)N3CCOCC3)s2)cc1Cl	none
O=C(NCc1ccco1)c1nnn(Cc2ccccc2Cl)c1-n1cccc1	USP17 inh 33
Cn1cc(C(=O)N2CCN(c3ccc(Cl)cc3)CC2)nn1	none (no result: USP17 inh)
CC1(C)C(=O)CC[C@@]2(C)C1CC[C@]1(C)C2CC[C@@H]2[C@H]3[C@H]4OC[C@@]3(CCC4(C)C)CC[C@]21C (some centres not stated)	USP30 inh 30.5
Cc1cccc(N2CCn3c2nc2c3c(=O)n(CCN3CCOCC3)c(=O)n2C)c1C	none
COc1ccc2nc3c(cc2c1)CN(CC1CC1)C(=O)CO3	USP30 inh 40.0
Cc1c(C(=O)N2CCCCC2)c(S(=O)(=O)N2CCN(C)CC2)c(C)n1C	none
CC(C)(C)c1ccc(-c2nc3[nH]c(=O)cc(NC(=O)c4ccco4)n3n2)cc1	USP8 block 43 (no result: USP17 inh)
COc1ccccc1CNC(=O)c1ccccc1N1C(=O)N2CCc3c([nH]c4ccccc34)[C@@]2(C)C1=O	none
COc1ccc([C@H]2Oc3cc(OC)cc(O)c3C(=O)[C@@H]2[C@@H]2C(=O)c3c(O)cc(O)cc3O[C@H]2c2ccc(OC)cc2)cc1	USP17 inh 41
CN1CCn2c(-c3cccnc3)cnc2C12CCN(Cc1ccccc1)CC2	none
COc1cc2c(cc1OC)CN(Cc1cc(=O)n3ccsc3n1)CC2	USP8 block 56
CCOc1ccc(CNC(=O)CCn2cnc3ccccc3c2=O)cc1	USP8 block 63.8
Cn1ccc2ccn(CC(=O)NCc3ccc(Cl)cc3)c(=O)c21	none
Cc1ccc(NC(=O)c2ccc(C)c(C)c2)cc1C	none
COCCn1c(=O)[nH]c2cc(C(=O)NCCCN3CCN(c4ccc(F)cc4)CC3)ccc2c1=O	none
COC(=O)c1c(C)[nH]c(C(=O)C(C)OC(=O)CCC2CCCC2)c1C (configuration not stated)	none
CCOc1ccccc1NC(=O)c1cnn(-c2cccc(Cl)c2C)c1C1CCNCC1	none
Cc1c(C(=O)N(C)Cc2ccco2)nnn1-c1cccc2c1CCN(CC1CC1)C2	none
COCCN1C[C@H]2CCN(C(=O)CCc3ccccc3C)CC[C@H]2S1(=O)=O	none
Cc1nc2nc(SCc3nc4ccccc4n3C)[nH]c2cc1Br	USP17 inh 53
Cc1c2c(nc3cc4c(cc13)OCO4)-c1ccccc1OC2c1ccccc1 (configuration not stated)	none
CCCCNC(=O)c1ccc2c(c1)OCCO2	none
O=c1c2ccccc2c(-c2nc(-c3ccncc3)no2)cn1-c1ccccc1	USP17 inh 73
COc1ccc(/C=C(\NC(=O)c2ccco2)C(=O)OC(C)C)cc1	none
O=C(CSc1nc2cc(C(F)(F)F)ccc2s1)NCC(=O)c1ccccc1	USP8 block 32, USP17 inh 91
CN(C1CCCCC1)S(=O)(=O)c1ccc(NC(=O)C2CCCCC2)cc1	none
O=C1CC(c2ccco2)Cc2[nH]c(=O)c(-c3nc(-c4ccc(Cl)cc4)cs3)cc21 (configuration not stated)	USP8 block 34
NS(=O)(=O)c1ccc(CCNC(=O)Cc2cc(-c3ccc(Cl)cc3)on2)cc1	none
COc1ccc(OC)c(NC(=O)c2ccc(C)c(F)c2)c1	none
Cc1ccc2cc(CNCc3cccnc3)c(=O)[nH]c2c1	none
COc1ccc(Cn2c(=O)[nH]c3cc(C(=O)NCCCN4CCN(c5cccc(Cl)c5)CC4)ccc3c2=O)cc1	USP8 block 83, USP17 inh 51, USP30 inh 46
CC1CCN(C(=O)C2CCN(c3c(C#N)cnc4ccccc34)CC2)CC1	none
O=c1c2cnc(N3CCN(c4ccccc4)CC3)nc2ccn1Cc1ccco1	none
CC(C)c1ccc(NCc2cc3cc4c(cc3[nH]c2=O)OCCO4)cc1	none
C=CCNc1ncnc2c1sc1nc(C(C)C)c3c(c12)CC(C)(C)OC3	none (no result: USP30 inh)
COC(=O)c1cc2c(ccn2-c2ccc(F)cc2)n1CC(=O)NC1CCCCC1	USP8 block 34.4

Compound activity (PubChem)
